# Data reported in the supplement of paper PMC8728848.
# This excerpt belongs to a sample that is enriched for the strongest signals.
# B1: cupB6 (Pseudomonas aeruginosa), Q02SP7 (protein)
# chain: MSMRLFPGRVSLRRRPGAQARQALVLGLCCLTGGQAWALNEVALNCSFGNGKGLPWRVVNELTSGTAKGTVLFARPVSLFLSYKPQASQEAHELVLGGNWSGVGYPGPYGTVASDVKGIGYRISVDAQDGVKRVIPVDNQPHALDKRVTSFSGSTTSDYLQELVLTVDPGELPAGDLKVTSVSGSATLNLWAVDRLKGEASIGSVLAVPADNYPTGVCRKPYSLIGPASIAIGGGPPPPPIPKKCKVEVGREINVKLGSVALKNFPRVNDTSTERSFDISLSECAALAKPEIAFRDKYVSAQQADPTILSLKSGGAAGFGIVVKNGLDQQRIRFDGTPYPMRRVGDSADLPLSAAYIRIGAEGELKAGVADGAAEFTFTFP
# What was measured:
# Experiment in all cases: glycan array binding signal (z-score within array); higher = stronger binding
# Conditions in all cases: glycan notation: IUPAC condensed, linker removed
# [1] = target: Fuc(a1-2)Gal(b1-3)[Fuc(a1-4)]GlcNAc
# Method in brief: (§1)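 Negative Z-scores can be read as non-binding. The Z-score is calculated within each array and then averaged across arrays of one protein sequence at different concentrations or buffers and across linkers. Arrays, 3228 in all, were curated from the Consortium for Functional Glycomics database and kept only where the protein sequence was available.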
# [2] = target: Fuc(a1-2)Gal(b1-4)Glc6S
# Method in brief: as §1
# [3] = target: Fuc(a1-2)Gal(b1-4)[Fuc(a1-3)]GlcNAc(b1-3)Gal(b1-4)[Fuc(a1-3)]GlcNAc
# Method in brief: as §1
# [4] = target: Fuc(a1-2)Gal6S(b1-4)Glc
# Method in brief: as §1
# [5] = target: Fuc(a1-2)[GalNAc(b1-3)]Gal
# Method in brief: as §1
# [6] = target: Fuc(a1-3)[Gal(b1-4)]Glc6S
# Method in brief: as §1
# [7] = target: Fuc(a1-3)[Gal(b1-4)]GlcNAc(b1-3)GalNAc
# Method in brief: as §1
# [8] = target: Fuc(a1-3)[Gal3S(b1-4)]GlcNAc6S
# Method in brief: as §1
# [9] = target: Gal(a1-2)Gal
# Method in brief: as §1
# [10] = target: Gal(a1-3)Gal
# Method in brief: as §1
# [11] = target: Gal(a1-3)Gal(b1-4)GlcNAc(b1-3)GalNAc
# Method in brief: as §1
# [12] = target: Gal(a1-4)Gal(b1-4)GlcNAc(b1-2)Man(a1-3)[Gal(a1-4)Gal(b1-4)GlcNAc(b1-2)Man(a1-6)]Man(b1-4)GlcNAc(b1-4)GlcNAc
# Method in brief: as §1
# [13] = target: Gal(a1-6)Glc
# Method in brief: as §1
# [14] = target: Gal(b1-4)GlcNAc(b1-2)Man(a1-6)[Man(a1-3)]Man(b1-4)GlcNAc(b1-4)GlcNAc
# Method in brief: as §1
# [15] = target: Gal(b1-4)GlcNAc(b1-3)Gal(b1-4)GlcNAc
# Method in brief: as §1
# [16] = target: Gal(b1-4)GlcNAc(b1-3)[Gal(b1-4)GlcNAc(b1-6)]GalNAc
# Method in brief: as §1
# [17] = target: Gal(b1-4)GlcNAc(b1-6)GalNAc
# Method in brief: as §1
# [18] = target: GalNAc(b1-3)Gal
# Method in brief: as §1
# [19] = target: GalNAc(b1-3)Gal(a1-4)Gal(b1-4)GlcNAc(b1-3)Gal(b1-4)Glc
# Method in brief: as §1
# [20] = target: GlcNAc(b1-2)[GlcNAc(b1-4)]Man(a1-3)[GlcNAc(b1-2)Man(a1-6)]Man(b1-4)GlcNAc(b1-4)GlcNAc
# Method in brief: as §1
# [21] = target: GlcNAc(b1-4)GlcNAc
# Method in brief: as §1
# [22] = target: GlcNAc(b1-6)GalNAc
# Method in brief: as §1
# [23] = target: Man(a1-2)Man(a1-3)Man
# Method in brief: as §1
# [24] = target: Man(a1-2)Man(a1-3)[Man(a1-2)Man(a1-6)]Man(a1-6)[Man(a1-2)Man(a1-2)Man(a1-3)]Man
# Method in brief: as §1
# [25] = target: Man(a1-3)[Man(a1-6)]Man(a1-6)[Man(a1-3)]Man(b1-4)GlcNAc(b1-4)GlcNAc
# Method in brief: as §1
# [26] = target: Neu5Ac(a2-3)Gal(b1-3)GlcNAc(b1-3)Gal(b1-3)GlcNAc
# Method in brief: as §1
# [27] = target: Neu5Ac(a2-3)Gal(b1-3)[Fuc(a1-4)]GlcNAc(b1-3)Gal(b1-3)[Fuc(a1-4)]GlcNAc
# Method in brief: as §1
# [28] = target: Neu5Ac(a2-3)Gal(b1-3)[Neu5Ac(a2-3)Gal(b1-4)]GlcNAc
# Method in brief: as §1
# [29] = target: Neu5Ac(a2-3)Gal(b1-4)GlcNAc(b1-6)[Gal(b1-3)]GalNAc
# Method in brief: as §1
# [30] = target: Neu5Ac(a2-3)Gal(b1-4)[Fuc(a1-3)]GlcNAc(b1-3)GalNAc
# Method in brief: as §1
# [31] = target: Neu5Ac(a2-3)GalNAc(b1-4)GlcNAc
# Method in brief: as §1
# [32] = target: Neu5Ac(a2-6)Gal(b1-4)GlcNAc
# Method in brief: as §1
# [33] = target: Neu5Ac(a2-6)Gal(b1-4)GlcNAc(b1-2)Man(a1-3)Man(b1-4)GlcNAc(b1-4)GlcNAc
# Method in brief: as §1
# [34] = target: Neu5Ac(a2-6)Gal(b1-4)GlcNAc(b1-2)Man(a1-3)[Man(a1-6)]Man(b1-4)GlcNAc(b1-4)GlcNAc
# Method in brief: as §1
# [35] = target: Neu5Ac(a2-6)Gal(b1-4)GlcNAc(b1-2)Man(a1-6)[Man(a1-3)]Man(b1-4)GlcNAc(b1-4)GlcNAc
# Method in brief: as §1
# [36] = target: Neu5Ac(a2-8)Neu5Ac
# Method in brief: as §1
# [37] = target: Neu5Ac(a2-8)Neu5Ac(a2-8)Neu5Ac(a2-3)[GalNAc(b1-4)]Gal(b1-4)Glc
# Method in brief: as §1
# [38] = target: Neu5Ac(a2-8)Neu5Ac(a2-8)Neu5Ac(a2-8)Neu5Ac(a2-3)[GalNAc(b1-4)]Gal(b1-4)Glc
# Method in brief: as §1
binder,measurement,setting,value
B1,glycan array binding signal (z-score),[1],19.6
same,glycan array binding signal (z-score),[2],0.336
same,glycan array binding signal (z-score),[3],0.023
same,glycan array binding signal (z-score),[4],0.068
same,glycan array binding signal (z-score),[5],-0.269
same,glycan array binding signal (z-score),[6],-0.171
same,glycan array binding signal (z-score),[7],0.027
same,glycan array binding signal (z-score),[8],0.36
same,glycan array binding signal (z-score),[9],-0.079
same,glycan array binding signal (z-score),[10],-0.05
same,glycan array binding signal (z-score),[11],0.099
same,glycan array binding signal (z-score),[12],0.472
same,glycan array binding signal (z-score),[13],-0.09
same,glycan array binding signal (z-score),[14],0.004
same,glycan array binding signal (z-score),[15],-0.185
same,glycan array binding signal (z-score),[16],-0.207
same,glycan array binding signal (z-score),[17],-0.128
same,glycan array binding signal (z-score),[18],0.216
same,glycan array binding signal (z-score),[19],-0.12
same,glycan array binding signal (z-score),[20],-0.121
same,glycan array binding signal (z-score),[21],-0.037
same,glycan array binding signal (z-score),[22],-0.194
same,glycan array binding signal (z-score),[23],0.328
same,glycan array binding signal (z-score),[24],0.065
same,glycan array binding signal (z-score),[25],-0.11
same,glycan array binding signal (z-score),[26],0.048
same,glycan array binding signal (z-score),[27],0.124
same,glycan array binding signal (z-score),[28],-0.26
same,glycan array binding signal (z-score),[29],-0.006
same,glycan array binding signal (z-score),[30],0.376
same,glycan array binding signal (z-score),[31],-0.177
same,glycan array binding signal (z-score),[32],-0.15
same,glycan array binding signal (z-score),[33],0.058
same,glycan array binding signal (z-score),[34],0.325
same,glycan array binding signal (z-score),[35],0.107
same,glycan array binding signal (z-score),[36],-0.002
same,glycan array binding signal (z-score),[37],-0.074
same,glycan array binding signal (z-score),[38],-0.043
